Ten molecules from PubChem BioAssay (NCI) can be followed below.

Experiment [1] in a line: NCI Yeast Anticancer Drug Screen. Data for the rad50 strain (AID 155).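 Note: 0% = growth of vehicle-only cultures of the same strain.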 The conditions noted are these: S. cerevisiae rad50 strain growth inhibition, stronger effect = higher value. A digest of the protocol: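 DNA repair mutant yeast, compound exposure, growth read-out; inhibition is taken relative to vehicle.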
A short description of experiment [2]: NCI Yeast Anticancer Drug Screen. Data for the mec2-1 strain (AID 157). The conditions noted are these: S. cerevisiae mec2-1 strain, stronger effect = higher value. The procedure, abridged:
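mec2-1 yeast strain, carrying an alteration in DNA damage repair or cell cycle control, was exposed to compounds; growth inhibition was measured relative to vehicle-treated controls.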

A short description of experiment [3]: NCI Yeast Anticancer Drug Screen. Data for the sgs1 mgt1 strain (AID 161).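 Note: 0% = growth of cultures given vehicle only.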 The conditions noted are these: S. cerevisiae sgs1 mgt1 strain, stronger effect = higher value. The procedure, abridged:
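Growth of a repair-deficient yeast mutant was monitored after compound treatment and expressed as inhibition relative to vehicle-treated cultures.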

Experiment [4] is described as follows: NCI Yeast Anticancer Drug Screen. Data for the cln2 rad14 strain (AID 165).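 Note: 0% = growth equal to vehicle treated cultures.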 The note with it: S. cerevisiae cln2 rad14 strain, stronger effect = higher value. A digest of the protocol:
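Yeast carrying cln2 and rad14 alterations (cell cycle control and DNA damage repair) were exposed to compounds. Growth inhibition was measured against vehicle-treated controls.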

Experiment [5] is described as follows: NCI Yeast Anticancer Drug Screen. Data for the bub3 strain (AID 167). The note with it: S. cerevisiae bub3 mutant strain, stronger effect = higher value. The procedure, abridged:
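In this screen, a yeast mutant lacking normal mitotic checkpoint function is challenged with compound. Relative growth versus vehicle gives the inhibition value.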

Experiment [6] in a line: NCI Yeast Anticancer Drug Screen. Data for the mlh1 rad18 strain (AID 175). The conditions noted are these: S. cerevisiae mlh1 rad18 strain growth inhibition, stronger effect = higher value. A digest of the protocol:
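Growth inhibition of the yeast strain was measured after compound exposure and expressed relative to vehicle-treated controls. The strain carries defined defects in DNA damage repair.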

[7] abbreviates: at 5.0 µM (retest, dose inferred, filed as 0.5).
Where [8] appears, read: at 50.0 µM (retest, dose inferred, filed as 5.0).

About 79,000 compounds went through this panel and 15% of them were active in at least one assay; those are over-represented in the sample as a whole. A number with no mark means an inactive call. Calls of active or inactive are those of the source. Cut-off read from the data, not from the text of the source: active = growth inhibition above about 70%; inactive = the rest.

For the molecule `COc1cc2c(c(OC)c1OC)-c1ccc(O)c(=O)cc1C(N=Cc1ccccc1)CC2` (stereo not given), the growth inhibition in experiment [1] (setting [7]) is -5%; in experiment [1] (setting [8]), -5%; in experiment [1] (at 50.0 µM), -17.9%; in experiment [2] (setting [7]) it was -6%; in experiment [2] (setting [8]), -7%; in experiment [2] (at 50.0 µM), -4.45%. The growth inhibition was -8% in experiment [3] (setting [7]); -3% in experiment [3] (setting [8]); -5.3% in experiment [3] (at 50.0 µM); -7% in experiment [4] (setting [7]); 4% in experiment [4] (setting [8]); 31.9% in experiment [4] (at 50.0 µM). For the same molecule, the growth inhibition was -2% in experiment [5] (setting [7]); -2% in experiment [5] (setting [8]); 0.2% in experiment [5] (at 50.0 µM); -2% in experiment [6] (setting [7]); 0% in experiment [6] (setting [8]); 18.8% in experiment [6] (at 50.0 µM).
As to `CC(Nc1cc(Cl)cc(Cl)c1)c1ccncc1` (stereo not given), the growth inhibition was 1% in experiment [1] (setting [7]); 98% (active) in experiment [1] (setting [8]); 37.2% in experiment [1] (at 50.0 µM); -26% in experiment [2] (setting [7]); 98% (active) in experiment [2] (setting [8]); 56.4% in experiment [2] (at 50.0 µM). For the same molecule, the growth inhibition in experiment [3] (setting [7]) is -31%; in experiment [3] (setting [8]) it was 91% (active); in experiment [3] (at 50.0 µM), 43%; in experiment [4] (setting [7]), 22%; in experiment [4] (setting [8]), 98% (active); in experiment [4] (at 50.0 µM) it was 22%. Besides, the growth inhibition in experiment [5] (setting [7]) is -59%; in experiment [5] (setting [8]), 99% (active); in experiment [5] (at 50.0 µM), 43.5%; in experiment [6] (setting [7]), -10%; in experiment [6] (setting [8]), 98% (active); in experiment [6] (at 50.0 µM) it was 42.5%.
Take `O=C(NCCCl)N1CCC(CN=c2cc3n(-c4ccc(Cl)cc4)c4ccccc4nc-3cc2Nc2ccc(Cl)cc2)CC1`: the growth inhibition is -33% in experiment [1] (setting [7]); 99% (active) in experiment [1] (setting [8]); 98.6% (active) in experiment [1] (at 50.0 µM); -5% in experiment [2] (setting [7]); 99% (active) in experiment [2] (setting [8]); 98.5% (active) in experiment [2] (at 50.0 µM). Also, the growth inhibition in experiment [3] (setting [7]) is -22%; in experiment [3] (setting [8]) it was 99% (active); in experiment [3] (at 50.0 µM), 98.7% (active); in experiment [4] (setting [7]) it was -56%; in experiment [4] (setting [8]) it was 99% (active); in experiment [4] (at 50.0 µM), 98.3% (active). Also, the growth inhibition in experiment [5] (setting [7]) was -11%; in experiment [5] (setting [8]), 99% (active); in experiment [5] (at 50.0 µM), 98.4% (active); in experiment [6] (setting [7]), -34%; in experiment [6] (setting [8]) it was 98% (active); in experiment [6] (at 50.0 µM), 99% (active).
As for `N#CC(Cc1ccc(CC(C#N)(c2ccccc2)c2ccccn2)cc1)(c1ccccc1)c1ccccn1` (stereo not given), the growth inhibition was -1% in experiment [1] (setting [7]); 3% in experiment [1] (setting [8]); 20.9% in experiment [1] (at 50.0 µM); -2% in experiment [2] (setting [7]); 3% in experiment [2] (setting [8]); 34.5% in experiment [2] (at 50.0 µM). In addition, the growth inhibition is -4% in experiment [3] (setting [7]); -1% in experiment [3] (setting [8]); 10.9% in experiment [3] (at 50.0 µM); -6% in experiment [4] (setting [7]); 1% in experiment [4] (setting [8]); 2.75% in experiment [4] (at 50.0 µM). In addition, the growth inhibition in experiment [5] (setting [7]) was -2%; in experiment [5] (setting [8]), -8%; in experiment [5] (at 50.0 µM), 35.4%; in experiment [6] (setting [7]), -2%; in experiment [6] (setting [8]), 2%; in experiment [6] (at 50.0 µM), 14.8%.
Turning to `COc1cc([C@@H]2c3cc4c(cc3[C@@H](OC3OC5CO[C@@H](c6cccs6)OC5C(O)C3O)[C@H]3COC(=O)[C@H]23)OCO4)cc(OC)c1O` (stereo not given in full), the growth inhibition in experiment [1] (setting [7]) was 74% (active); in experiment [1] (setting [8]), 96% (active); in experiment [1] (at 50.0 µM), 86.6% (active); in experiment [2] (setting [7]), 5%; in experiment [2] (setting [8]), 92% (active); in experiment [2] (at 50.0 µM), 74.8% (active). For the same molecule, the growth inhibition was 6% in experiment [3] (setting [7]); 77% (active) in experiment [3] (setting [8]); 63.7% in experiment [3] (at 50.0 µM); -3% in experiment [4] (setting [7]); 79% (active) in experiment [4] (setting [8]); 47.6% in experiment [4] (at 50.0 µM). In addition, the growth inhibition in experiment [5] (setting [7]) was -2%; in experiment [5] (setting [8]), 74% (active); in experiment [5] (at 50.0 µM) it was 49.8%; in experiment [6] (setting [7]), 5%; in experiment [6] (setting [8]) it was 86% (active); in experiment [6] (at 50.0 µM), 64.7%.
On to `CCOC(=O)C1=C(C)NC2=C(C(=O)N(c3ccccc3)C2c2ccccc2)C1c1ccccc1` (stereo not given), for which the growth inhibition in experiment [1] (setting [7]) was 5%; in experiment [1] (setting [8]), 5%; in experiment [1] (at 50.0 µM), 72.5% (active); in experiment [2] (setting [7]), 9%; in experiment [2] (setting [8]), 9%; in experiment [2] (at 50.0 µM), 56.4%. Moreover, the growth inhibition is 3% in experiment [3] (setting [7]); 3% in experiment [3] (setting [8]); 63.1% in experiment [3] (at 50.0 µM); -11% in experiment [4] (setting [7]); -11% in experiment [4] (setting [8]); 65.6% in experiment [4] (at 50.0 µM). Besides, the growth inhibition in experiment [5] (setting [7]) was -7%; in experiment [5] (setting [8]) it was -7%; in experiment [5] (at 50.0 µM) it was 49.2%; in experiment [6] (setting [7]), 8%; in experiment [6] (setting [8]) it was 8%; in experiment [6] (at 50.0 µM), 54.1%.
Turning to `COc1ccc(C2Oc3ccc(Cl)cc3C=C2[N+](=O)[O-])cc1OC` (stereo not given), the growth inhibition in experiment [1] (setting [7]) was 89% (active); in experiment [1] (setting [8]), 97% (active); in experiment [1] (at 50.0 µM), 74% (active); in experiment [2] (setting [7]), 91% (active); in experiment [2] (setting [8]), 96% (active); in experiment [2] (at 50.0 µM), 77% (active). The growth inhibition in experiment [3] (setting [7]) is 86% (active); in experiment [3] (setting [8]) it was 97% (active); in experiment [3] (at 50.0 µM), 85.5% (active); in experiment [4] (setting [7]), 63%; in experiment [4] (setting [8]), 96% (active); in experiment [4] (at 50.0 µM) it was 84.3% (active). In addition, the growth inhibition in experiment [5] (setting [7]) is 88% (active); in experiment [5] (setting [8]), 96% (active); in experiment [5] (at 50.0 µM) it was 86.7% (active); in experiment [6] (setting [7]), 95% (active); in experiment [6] (setting [8]), 97% (active); in experiment [6] (at 50.0 µM) it was 86.2% (active).
Take `OCC(CCc1c[nH]c2ccccc12)c1c[nH]c2ccccc12` (stereo not given): the growth inhibition in experiment [1] (setting [7]) is 27%; in experiment [1] (setting [8]), 99% (active); in experiment [1] (at 50.0 µM), 99.4% (active); in experiment [2] (setting [7]), 5%; in experiment [2] (setting [8]), 99% (active); in experiment [2] (at 50.0 µM) it was 99.3% (active). Besides, the growth inhibition in experiment [3] (setting [7]) is 20%; in experiment [3] (setting [8]), 100% (active); in experiment [3] (at 50.0 µM), 62%; in experiment [4] (setting [7]), 5%; in experiment [4] (setting [8]), 99% (active); in experiment [4] (at 50.0 µM), 99.5% (active). The growth inhibition is 21% in experiment [5] (setting [7]); 100% (active) in experiment [5] (setting [8]); 99.3% (active) in experiment [5] (at 50.0 µM); 11% in experiment [6] (setting [7]); 98% (active) in experiment [6] (setting [8]); 99.3% (active) in experiment [6] (at 50.0 µM).
In the case of `S=C1NC2=C(COC/C2=C\c2ccccc2Cl)C(c2ccccc2Cl)N1` (stereo not given), the growth inhibition was 94% (active) in experiment [1] (setting [7]); 94% (active) in experiment [1] (setting [8]); 76.9% (active) in experiment [1] (at 50.0 µM); 47% in experiment [2] (setting [7]); 96% (active) in experiment [2] (setting [8]); 81.5% (active) in experiment [2] (at 50.0 µM). For the same molecule, the growth inhibition in experiment [3] (setting [7]) was 55%; in experiment [3] (setting [8]), 97% (active); in experiment [3] (at 50.0 µM) it was 79.2% (active); in experiment [4] (setting [7]), 53%; in experiment [4] (setting [8]), 96% (active); in experiment [4] (at 50.0 µM) it was 76.8% (active). For the same molecule, the growth inhibition in experiment [5] (setting [7]) is 58%; in experiment [5] (setting [8]), 96% (active); in experiment [5] (at 50.0 µM), 82% (active); in experiment [6] (setting [7]) it was 92% (active); in experiment [6] (setting [8]), 94% (active); in experiment [6] (at 50.0 µM) it was 81.3% (active).
In the case of `OC(c1ccccc1)(c1ccccc1)C(F)(Cl)Cl`, the growth inhibition in experiment [1] (setting [7]) is 1%; in experiment [1] (setting [8]), 10%; in experiment [1] (at 50.0 µM), 52.2%; in experiment [2] (setting [7]), 0%; in experiment [2] (setting [8]), 58%; in experiment [2] (at 50.0 µM) it was 94.8% (active). The growth inhibition in experiment [3] (setting [7]) was -4%; in experiment [3] (setting [8]), 15%; in experiment [3] (at 50.0 µM) it was 64.4%; in experiment [4] (setting [7]), 1%; in experiment [4] (setting [8]), 17%; in experiment [4] (at 50.0 µM), 92.9% (active). The growth inhibition in experiment [5] (setting [7]) was -14%; in experiment [5] (setting [8]) it was 9%; in experiment [5] (at 50.0 µM), 98.5% (active); in experiment [6] (setting [7]), -2%; in experiment [6] (setting [8]) it was 37%; in experiment [6] (at 50.0 µM) it was 39.5%.
